Inconclusive results are not listed. Calls of active or inactive are those of the source. Unless noted, the call rests on the fitted dose curve; in most records, active means well fitted curve in the direction sought with a large enough effect; inconclusive means small, poorly fitted or top-dose-only effect, or another doubt; inactive means no such curve, though single readings can be large; an effect the other way counts as inactive or inconclusive.
Assays:
[1] = qHTS for Inhibitors of the Functional Ribonucleoprotein Complex (vRNP) of Lassa (LASV) Arenavirus: LASV Primary Screen - GLuc reporter signal (AID 1347082; calls by dose curve; tested in HEK293 reporter line; further: series mostly up to about 57 µM; nearly all actives have a fitted effect of over 60% in size)
[2] = qHTS for Inhibitors of the Functional Ribonucleoprotein Complex (vRNP) of Lassa (LASV) Arenavirus: Viability assay - alamar blue signal for LASV Primary Screen (AID 1347083; calls by dose curve; tested in HEK293 reporter line; further: series mostly up to about 57 µM; nearly all actives have a fitted effect of over 80% in size)
[3] = qHTS for Inhibitors of the Functional Ribonucleoprotein Complex (vRNP) of Lymphocytic Choriomeningitis Arenaviruses (LCMV): Viability assay - alamar blue signal for LCMV Primary Screen (AID 1347085; calls by dose curve; tested in HEK293 reporter line; further: series mostly up to about 57 µM; nearly all actives have a fitted effect of over 80% in size)
[4] = biological target: Nucleoprotein (Lymphocytic choriomeningitis virus (strain Armstrong)) (UniProt P09992); assay: qHTS for Inhibitors of the Functional Ribonucleoprotein Complex (vRNP) of Lymphocytic Choriomeningitis Arenaviruses (LCMV): LCMV Primary Screen - GLuc reporter signal (AID 1347086; calls by dose curve; further: series mostly up to about 57 µM; nearly all actives have a fitted effect of over 70% in size)
Chain of Nucleoprotein (Lymphocytic choriomeningitis virus (strain Armstrong)) (P09992 whole entry, looked up): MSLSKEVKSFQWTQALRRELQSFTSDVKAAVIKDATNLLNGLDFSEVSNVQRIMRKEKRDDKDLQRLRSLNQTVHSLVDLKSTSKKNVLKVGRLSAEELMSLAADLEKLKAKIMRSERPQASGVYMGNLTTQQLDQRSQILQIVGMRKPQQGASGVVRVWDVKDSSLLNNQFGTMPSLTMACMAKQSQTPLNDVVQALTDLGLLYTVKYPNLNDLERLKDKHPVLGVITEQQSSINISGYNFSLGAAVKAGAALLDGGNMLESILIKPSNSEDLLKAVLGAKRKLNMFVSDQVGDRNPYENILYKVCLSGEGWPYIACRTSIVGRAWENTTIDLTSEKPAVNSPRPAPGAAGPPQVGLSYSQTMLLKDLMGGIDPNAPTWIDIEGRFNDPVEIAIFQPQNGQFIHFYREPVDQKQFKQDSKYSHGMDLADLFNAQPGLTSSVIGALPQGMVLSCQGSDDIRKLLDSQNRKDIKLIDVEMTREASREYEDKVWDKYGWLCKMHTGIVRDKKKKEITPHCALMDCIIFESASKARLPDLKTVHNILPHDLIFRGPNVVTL

[5] = qHTS of pediatric cancer cell lines to identify multiple opportunities for drug repurposing: Primary screen for TC32 cells (AID 1347089); further: nearly all actives have a fitted effect of over 60% in size
Method in brief: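 qHTS, TC32, 48 h drug treatment, CellTiter-Glo luminescence as a proxy for metabolically active cells; primary top concentration 46 µM (MIPE 11-pt, NPC 8-pt); confirmatory 11-pt.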

[6] = qHTS of pediatric cancer cell lines to identify multiple opportunities for drug repurposing: Primary screen for DAOY cells (AID 1347090); further: series mostly up to about 46 µM; nearly all actives have a fitted effect of over 55% in size
Method in brief: (§1)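 Viability measured as metabolically active cells via CellTiter-Glo luminescence following 48 hours of compound exposure, 11-point dilutions in confirmatory testing. 500-1,000 cells/well plated 5 hours before dosing; controls were DMSO and 2.3 µM bortezomib.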

[7] = qHTS of pediatric cancer cell lines to identify multiple opportunities for drug repurposing: Primary screen for SJ-GBM2 cells (AID 1347091)
Method in brief: as §1

[8] = qHTS of pediatric cancer cell lines to identify multiple opportunities for drug repurposing: Primary screen for A673 cells (AID 1347092); further: nearly all actives have a fitted effect of over 45% in size
Method in brief: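 Luminescence from CellTiter-Glo, taken after 15 min at room temperature, served as the proxy for metabolically active cells following 48 h treatment. Both potency and efficacy were taken from curves fitted to the titration data.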

[9] = qHTS of pediatric cancer cell lines to identify multiple opportunities for drug repurposing: Primary screen for SK-N-MC cells (AID 1347093); further: series mostly up to about 46 µM
Method in brief: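 Metabolically active cells were quantified by ATP-dependent luminescence (CellTiter-Glo, 15 min at room temperature) following 48 h treatment. Cells had been plated at 500-1,000 per well and settled for 5 h beforehand.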

[10] = qHTS of pediatric cancer cell lines to identify multiple opportunities for drug repurposing: Primary screen for BT-37 cells (AID 1347094); further: series mostly up to about 57 µM
Method in brief: (§2)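 Cells seeded at 500-1,000 cells/well in growth media, rested 5 hours at 37 degrees C, 5% CO2, then dosed; MIPE compounds at 11-point (from 0.78 nM) and NPC at 8-point (from 0.59 nM) final concentrations. Viability by CellTiter-Glo luminescence after 48 hours.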

[11] = qHTS of pediatric cancer cell lines to identify multiple opportunities for drug repurposing: Primary screen for NB-EBc1 cells (AID 1347095)
Method in brief: as §2

[12] = qHTS of pediatric cancer cell lines to identify multiple opportunities for drug repurposing: Primary screen for U-2 OS cells (AID 1347096); further: nearly all actives have a fitted effect of over 50% in size
Method in brief: (§3)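 Viability after 48 h compound treatment at 37C, 500-1,000 cells/well, read as ATP luminescence with CellTiter-Glo. Primary screens used 11-point (MIPE, 0.78 nM-46 µM) or 8-point (NPC, 0.59 nM-46 µM) final concentrations; follow-up screens used 11-point dilutions.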

[13] = qHTS of pediatric cancer cell lines to identify multiple opportunities for drug repurposing: Primary screen for Saos-2 cells (AID 1347097); further: nearly all actives have a fitted effect of over 40% in size
Method in brief: as §2

[14] = qHTS of pediatric cancer cell lines to identify multiple opportunities for drug repurposing: Primary screen for SK-N-SH cells (AID 1347098);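 further: DMSO served as neutral control and bortezomib at 2.3 µM as positive control; nearly all actives have a fitted effect of over 65% in size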
Method in brief: (§4)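 Cells (500-1,000/well) rested 5 h, then received compounds for 48 h; metabolically active cells were measured by CellTiter-Glo luminescence. Final concentrations spanned up to 46 µM (MIPE, 11-point) or 0.59 nM-46 µM (NPC, 8-point) in primary screens, 11-point in follow-ups.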

[15] = qHTS of pediatric cancer cell lines to identify multiple opportunities for drug repurposing: Primary screen for NB1643 cells (AID 1347099); further: nearly all actives have a fitted effect of over 50% in size
Method in brief: as §2

[16] = qHTS of pediatric cancer cell lines to identify multiple opportunities for drug repurposing: Primary screen for LAN-5 cells (AID 1347100)
Method in brief: as §3

[17] = qHTS of pediatric cancer cell lines to identify multiple opportunities for drug repurposing: Primary screen for BT-12 cells (AID 1347101); further: nearly all actives have a fitted effect of over 25% in size
Method in brief: as §4

[18] = qHTS of pediatric cancer cell lines to identify multiple opportunities for drug repurposing: Primary screen for Rh18 cells (AID 1347102); further: nearly all actives have a fitted effect of over 65% in size
Method in brief: as §3

Measured: Potency

CNC(=O)NC(O)C(Cl)(Cl)Cl (configuration not stated)
inactive: all assays above

CCCOc1ccccc1-c1nc2n[nH]nc2c(=O)[nH]1
inactive: [1] | [2] | [3] | [4]

OC(c1ccccc1)(c1ccccc1)C1CCNCC1
not listed: [18]
inactive: all other assays above

NCc1cccnc1
not listed: [17]
inactive: all other assays above

C[C@]12CC[C@H]3[C@@H](CC=C4C[C@@H](O)CC[C@@]43C)[C@@H]1CC[C@@H]2O
inactive: all assays above

OC(O)C(Cl)(Cl)Cl
inactive: all assays above

CC(C)NCC(O)c1ccc(N)c(C#N)c1 (configuration not stated)
inactive: all assays above

C[C@H]1CNCCc2ccc(Cl)cc21
inactive: all assays above

CCc1ccc(C2CCNCC2)cc1
inactive: all assays above

CN(C)CCN(Cc1cccs1)c1ccccn1
inactive: [1] | [2] | [3] | [4]

C[N+]1(CCC(C(N)=O)(c2ccccc2)c2ccccc2)CCCCC1
inactive: all assays above

C[C@@H]1CN(C2CCC(C#N)(c3ccc(F)cc3)CC2)CC[C@]1(C(=O)O)c1ccccc1 (some centres not stated)
inactive: all assays above

COc1cc(CC#N)cc(OC)c1OC
inactive: all assays above

CCN(Cc1ccc(Cl)nc1)/C(=C/[N+](=O)[O-])NC
not listed: [17]
inactive: all other assays above

CC(Cc1ccc2c(c1)OCO2)NO (configuration not stated)
inactive: all assays above

C1CN2CCC1CC2
inactive: all assays above

From PubChem BioAssay (NCATS)
